In PubChem BioAssay (NCATS):
Records with an inconclusive call do not appear. Where a call stands in place of a potency, no number is given. Activity calls are given as the source filed them. Calls follow the shape of the dose curve; as a rule, active = well fitted inhibition curve with a large enough effect; inconclusive = small, poorly fitted or top-dose-only effect; inactive = flat fitted curve, though single readings scatter.

The compounds below were run against Ubiquitin carboxyl-terminal hydrolase 1 (Homo sapiens) (UniProt O94782) (assay: Inhibitors of USP1/UAF1: Pilot qHTS (AID 504865;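 also: rhodamine fluorescence freed from ubiquitin-rhodamine substrate followed over time; top concentration of the series differs between compounds; nearly all actives have a fitted effect of over 35% in size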)). Conditions: purified USP1/UAF1, Ub-rhodamine cleavage fluorescence; series mostly up to 114 µM.
Sequence of Ubiquitin carboxyl-terminal hydrolase 1 (Homo sapiens) (O94782 whole entry, looked up): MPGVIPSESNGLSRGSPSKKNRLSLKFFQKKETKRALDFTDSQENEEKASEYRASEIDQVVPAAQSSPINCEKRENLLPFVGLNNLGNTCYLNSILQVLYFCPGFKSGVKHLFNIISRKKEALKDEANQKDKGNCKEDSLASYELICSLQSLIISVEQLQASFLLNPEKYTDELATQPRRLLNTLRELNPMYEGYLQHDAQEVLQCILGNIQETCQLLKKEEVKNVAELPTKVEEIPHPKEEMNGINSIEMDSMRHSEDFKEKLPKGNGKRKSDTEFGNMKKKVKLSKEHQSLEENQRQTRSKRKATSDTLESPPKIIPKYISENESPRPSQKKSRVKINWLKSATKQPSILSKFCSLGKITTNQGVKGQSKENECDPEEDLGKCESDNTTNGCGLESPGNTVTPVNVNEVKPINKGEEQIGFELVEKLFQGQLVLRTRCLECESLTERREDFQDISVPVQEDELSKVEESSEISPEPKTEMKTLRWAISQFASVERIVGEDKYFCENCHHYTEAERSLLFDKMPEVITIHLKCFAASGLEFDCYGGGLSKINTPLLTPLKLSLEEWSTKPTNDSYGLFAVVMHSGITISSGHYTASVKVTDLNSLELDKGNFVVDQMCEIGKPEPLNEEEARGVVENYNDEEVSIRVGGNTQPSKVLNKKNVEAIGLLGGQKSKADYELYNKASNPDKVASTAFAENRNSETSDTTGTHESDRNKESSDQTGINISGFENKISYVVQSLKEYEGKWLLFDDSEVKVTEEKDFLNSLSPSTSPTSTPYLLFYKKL
How it was run: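 In 50mM HEPES pH 7.8 containing 0.5mM EDTA, 1mM TCEP, 0.1 mg/ml BSA and 0.01% Tween-20, 1nM USP1/UAF1 is exposed to compound for 15 min, then Ub-Rho (150nM final) is added and fluorescence is read over time.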

SMILES	Potency
CC(=O)Nc1ccc(OC(=O)c2ccccc2O)cc1	inactive
CC(=O)c1ccc2c(c1)N(CCCN1CCN(CCO)CC1)c1ccccc1S2	inactive
CC1(O)CCC(C(C)(C)O)CC1 (centres undefined)	inactive
S=C=Nc1ccc(N=C=S)cc1	inactive
CN[C@@H]1[C@H](O[C@H]2[C@H](O[C@H]3[C@H](O)[C@@H](O)[C@H](N=C(N)N)[C@@H](O)[C@@H]3N=C(N)N)O[C@@H](C)[C@]2(O)C=O)O[C@@H](CO)[C@H](O)[C@H]1O	inactive
CC(O)CN(C)C (centres undefined)	inactive
Cc1ncc(C[n+]2csc(CCOP(=O)(O)O)c2C)c(N)n1	inactive
N=C(N)n1cccn1	inactive
O=C(CCCN1CCC(C(=O)c2ccc(F)cc2)CC1)c1ccc(F)cc1	inactive
NC(=O)[C@@H]1CCCN1C(=O)[C@H](Cc1cnc[nH]1)NC(=O)[C@@H]1CCC(=O)N1	inactive
CO[C@H]1C[C@@H]2CC[C@@H](C)[C@@](O)(O2)C(=O)C(=O)N2CCCC[C@H]2C(=O)O[C@H]([C@H](C)C[C@@H]2CC[C@@H](OC(=O)C(C)(CO)CO)[C@H](OC)C2)CC(=O)[C@H](C)/C=C(\C)[C@@H](O)[C@@H](OC)C(=O)[C@H](C)C[C@H](C)/C=C/C=C/C=C/1C	inactive
CCOC(=S)SSC(=S)OCC	inactive
CC(=O)[C@H]1CC[C@H]2[C@@H]3C=CC4=CC(=O)CC[C@@]4(C)[C@H]3CC[C@]12C	inactive
COC1=C(OC)C(=O)C(C/C=C(\C)CC/C=C(\C)CC/C=C(\C)CC/C=C(\C)CC/C=C(\C)CC/C=C(\C)CC/C=C(\C)CC/C=C(\C)CC/C=C(\C)CCC=C(C)C)=C(C)C1=O	inactive
